From PMC4336329 (PLoS ONE, 2015)
The whole screen tested about 310,000 compounds, of which about 14,000 (4.5%) showed an effect of 50% or more. Effects have a minus sign here. What follows is part of a selection rich in strong results, with near analogues and random picks from the rest.

What follows are compounds tested against human ether-à-go-go-related gene (hERG) potassium channel (human, UniProt Q12809) (assay: primary screen, population patch clamp on CHO cells stably expressing hERG; higher = less effect of the substance).
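Note: peak tail current of the secondary pulse compared with the same well before compound.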

human ether-à-go-go-related gene (hERG) potassium channel, sequence (Q12809 whole entry, looked up): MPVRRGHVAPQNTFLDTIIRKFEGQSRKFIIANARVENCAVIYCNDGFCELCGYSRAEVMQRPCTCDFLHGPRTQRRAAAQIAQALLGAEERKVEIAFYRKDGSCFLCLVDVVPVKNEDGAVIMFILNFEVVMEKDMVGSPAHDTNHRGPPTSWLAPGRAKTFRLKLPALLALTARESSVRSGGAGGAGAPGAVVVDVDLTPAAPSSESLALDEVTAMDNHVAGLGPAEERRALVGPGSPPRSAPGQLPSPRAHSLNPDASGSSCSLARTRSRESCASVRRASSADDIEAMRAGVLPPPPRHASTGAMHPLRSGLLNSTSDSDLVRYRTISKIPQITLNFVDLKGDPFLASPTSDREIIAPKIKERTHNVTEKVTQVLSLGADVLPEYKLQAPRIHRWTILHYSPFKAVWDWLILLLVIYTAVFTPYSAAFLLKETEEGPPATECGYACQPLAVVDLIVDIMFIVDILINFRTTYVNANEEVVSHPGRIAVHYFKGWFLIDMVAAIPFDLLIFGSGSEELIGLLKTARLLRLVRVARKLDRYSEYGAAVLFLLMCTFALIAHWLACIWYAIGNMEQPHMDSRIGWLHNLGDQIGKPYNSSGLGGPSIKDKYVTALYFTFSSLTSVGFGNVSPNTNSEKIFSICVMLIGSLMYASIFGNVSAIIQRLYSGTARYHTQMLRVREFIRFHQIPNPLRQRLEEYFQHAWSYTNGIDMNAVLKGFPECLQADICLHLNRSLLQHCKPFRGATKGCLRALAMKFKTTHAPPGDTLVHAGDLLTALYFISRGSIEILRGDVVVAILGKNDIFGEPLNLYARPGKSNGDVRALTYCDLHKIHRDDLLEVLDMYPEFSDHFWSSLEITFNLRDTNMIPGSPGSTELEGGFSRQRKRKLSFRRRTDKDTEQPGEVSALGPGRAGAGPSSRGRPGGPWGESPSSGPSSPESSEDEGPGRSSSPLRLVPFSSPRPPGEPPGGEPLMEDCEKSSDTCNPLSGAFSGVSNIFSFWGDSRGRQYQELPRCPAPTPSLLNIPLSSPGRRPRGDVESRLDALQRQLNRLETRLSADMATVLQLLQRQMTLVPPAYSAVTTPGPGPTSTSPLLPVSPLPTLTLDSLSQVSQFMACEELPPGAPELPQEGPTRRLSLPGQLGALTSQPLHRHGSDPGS

Row | Compound | hERG current change (%, negative = inhibition) at 10uM [%]
1 | O=C(CN1CCN(c2ccccc2)CC1)Nc1nccs1 | 5.11
2 | CC(Oc1cccc(Cl)c1)C(=O)Nc1ccccc1N1CCCC1 (centres unmarked) | -15.3
3 | O=c1c2c3c(sc2n2cnnc2n1CCc1ccccc1)CCCC3 | -20.5
4 | COc1cccc(NC(=O)C2C3C=CC(O3)C2C(=O)O)c1 (centres unmarked) | 10.6
5 | O=C(c1cnsn1)N1CCC(CO)(Cc2ccc(Cl)cc2)CC1 | -43.7
6 | CCCC(C)NC(=O)c1sc2nc3n(c(=O)c2c1C)CCC3 (centres unmarked) | -6.29
7 | O=C(CCn1ccc2cc(S(=O)(=O)N3CCCC3)ccc21)NCCc1ccccc1 | -16.9
8 | COc1ccc(C2c3ccc4ccccc4c3Oc3ncn(Cc4ccco4)c(=N)c32)cc1OC (centres unmarked) | -62.9
9 | CC(=O)C1=C(O)C(=O)N(c2ccc(O)cc2)C1c1ccc(Cl)cc1 (centres unmarked) | 17.4
10 | CCN(CC)c1ccc(S(=O)(=O)N2CCOCC2)cc1NC(=O)COC(=O)COc1ccccc1C | 12.7
11 | COc1ccc2[nH]cc(CCCN3C(=O)c4ccccc4C3=O)c2c1 | -4.87
12 | CCOc1ccc(N)c(SSc2cc(OCC)ccc2N)c1 | 19.3
13 | COc1ccc(-c2ccc(=O)n(Cc3cccc([N+](=O)[O-])c3)n2)cc1 | -21.2
14 | O=C(CN1CCN(c2ccccn2)CC1)Nc1ccc2ccccc2c1 | -43.9
15 | O=C(Nc1ccccc1OC(F)F)c1oc2ccccc2c1COc1ccccc1 | 0.283
16 | CN(C)S(=O)(=O)c1cccc(COc2ccccc2C(=O)Nc2ccccc2)c1 | -14.4
17 | CCc1ccc(NC(=O)CSc2nc(=O)n(CCN(C)C)c3c2CCCC3)cc1 | -24.2
18 | COc1ccc(C)cc1NC(=O)CNc1ccccc1CN(C)C1CCCCC1 | -19.6
19 | COC(=O)c1ccccc1NC(=O)N1CCN(C(=O)c2ccco2)CC1 | -25
20 | COc1ccccc1C(=O)Nc1nc(N)n(-c2ccccc2)n1 | 13.8
21 | COc1cccc(C(=O)Nc2cccc(NC(=O)c3ccccc3Cl)c2)c1 | -52

Row | Compound | hERG current change (%, negative = inhibition) at 10uM [%]
22 | CCCCC(=O)Nc1ncc2c(n1)CC(C)(C)CC2=O | -5.63
23 | COc1ccc(N2CCN(C(=O)c3oc4ccccc4c3NC(=O)CCc3cc(OC)no3)CC2)cc1 | -10.4
24 | CN(C)CCCN(C(=O)c1ccc(S(=O)(=O)N2CCc3ccccc3C2)cc1)c1nc2ccc(F)cc2s1.Cl | 1.76
25 | COc1ccccc1C(=O)Nc1ccnn1C1CCN(Cc2csc(C(C)=O)c2)CC1 | -72.9
26 | CCOc1ccc2nc(NS(=O)(=O)c3cccs3)sc2c1 | 20.8
27 | CSc1ccc(CN(C)C(=O)CSCC(=O)Nc2ccc(C)cc2)cc1 | -73
28 | O=[N+]([O-])c1ccc2c(OCc3nnc(-c4ccccc4Br)o3)ncnc2c1 | -74.1
29 | COc1ccc(C(=O)Nc2ccc(N3CCN(Cc4ccccc4)CC3)cc2)cc1 | -4.78
30 | Cc1cccc(NC(=S)NC2CC3CCCC(C2)N3Cc2ccccc2)c1C (centres unmarked) | -10.4
31 | Cc1ccccc1-n1ncc2c1CC(C)(C)CC2NC(=O)CCC1=NNC(=O)CC1 (centres unmarked) | -75.9
32 | OCCN1CCN(c2nnc(-c3ccccc3)c3ccccc23)CC1 | -23.5
33 | O=C(c1ccc(Cl)c(S(=O)(=O)N2CCCC2)c1)N1CCN(c2ccccn2)CC1 | -31.3
34 | O=C(Nc1ccc(Cc2ccc(NC(=O)C3CC3)c(O)c2)cc1O)C1CC1 | 8.31
35 | CCCNC(=O)c1n[nH]c2c1CC(C(C)(C)CC)CC2 (centres unmarked) | 1.27
36 | COCCn1c(-c2ccccc2)nc(=S)c2c1CC(C)(C)OC2 | -11.5
37 | Cc1cc(C)c(OCC(=O)OCC(=O)N2CCN(C(=O)c3ccco3)CC2)c(C)c1 | -30.4
38 | COc1ccc(C(=O)NC2CCN(CC(=O)Nc3cccc(OC)c3)CC2)cc1 | -25.4
39 | O=C(COc1ccc(-c2ccccc2)cc1)N1CCN(C(=O)c2cccnc2)CC1 | -57.9
40 | COc1ccc(Nc2cc(C)c3ccc(O)cc3n2)cc1 | -58.4
41 | O=C(NC1CC(=O)N(c2ccccc2)C1)N1CCN(C(=O)c2ccco2)CC1 (centres unmarked) | -5.77
42 | CC(C)(C)OC(=O)N1CCC(c2c(C(=O)N3CCN(C4CCCCC4)CC3)cnn2-c2ccc(F)cc2)CC1 | -55.5

Row | Compound | hERG current change (%, negative = inhibition) at 10uM [%]
43 | COC(=O)c1ccccc1OCCCOc1ccc(C=O)cc1OC | -4.02
44 | Nc1c(Cl)cc(-c2csc(N3CCCC3c3nc4cc(Cl)c(Cl)cc4n3CCOCCO)n2)cc1Cl (centres unmarked) | -0.601
45 | CCOC(=O)c1oc2ccccc2c1NC(=O)CN1CCN(C)CC1 | -58.4
46 | S=c1[nH]nc(-c2ccc(Cl)cc2Cl)n1-c1ccc2c(c1)OCCO2 | 6.46
47 | CCN(CC)CCCN1C(=O)C(=O)/C(=C(/O)c2ccc3c(c2)OCCO3)C1c1ccco1 (centres unmarked) | -6.06
48 | CN(C)CCNC(=O)c1cccc(NS(=O)(=O)c2ccc(Cl)c(Cl)c2)c1 | 0.919
49 | O=C(CCCc1ccccc1)Nc1ccnn1C1CCN(Cc2ccc(CO)o2)CC1 | -10.5
50 | O=c1c2cc(N3CCOCC3)ccc2[nH]c(=S)n1CCCN1CCCCCC1 | -17
51 | CCOc1ccc(-c2nnc(N3CCOCC3)c3ccccc23)cc1 | -69.6
52 | Cc1ccc(C(C(=O)NC2CCCC2)N(Cc2ccc3c(c2)OCO3)C(=O)c2snc(C(N)=O)c2N)cc1 (centres unmarked) | 10.7
53 | CC1(C)CN(c2ccc(N3CC(C)(C)C3=O)cc2)C1=O | 4.66
54 | Cc1nnc(-c2ccc(N3CCCCCC3)c([N+](=O)[O-])c2)o1 | -4.52
55 | Cc1c(NS(=O)(=O)c2ccc(Br)cc2)c(=O)n(-c2ccccc2)n1C | -6.03
56 | C/C(=N\NC(=O)C(C)Sc1ccccc1)c1ccc([N+](=O)[O-])cc1 (centres unmarked) | -3.27
57 | N#CCCN1CCN(C2=NC(=O)/C(=C\c3cccs3)S2)CC1 | -52.4
58 | Cc1ccc2oc(=O)c3cc(C(=O)N4CCN(C(=O)c5ccco5)CC4)sc3c2c1 | -21.5
59 | C#Cc1cccc(-n2nnc(C(C)=O)c2C)c1 | 15.5
60 | O=C(Nc1cccc(S(=O)(=O)N2CCCCC2)c1)c1ccc2c(=O)n3c(nc2c1)CCCCC3 | -64.5
61 | CCOc1ccc(NC(=O)NCC2CCN(c3ccc(OC)cc3)C2)cc1 (centres unmarked) | -7.35
62 | COc1ccccc1N1CCN(c2nc(C)cc(=O)[nH]2)CC1 | 11.6
